The source of these data is PubChem BioAssay (EPA / NIEHS).

Each structure is given as a SMILES string. The source made the active and inactive calls. How the source made its calls: active means hit-call score of the fitted dose curve at least 0.9, where 1 is the maximum; inactive means score below 0.9.

Assay [1] can be described thus: ATG_GLI_CIS: Attagene CIS-FACTORIAL HepG2 Assay for human Zinc Finger Protein GLI1 (AID 2282945). The note with it: HepG2, Attagene cis-factorial reporter mRNA, GLI element; actives raise or lower the signal. The method in brief: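 Bidirectional curve fits relative to DMSO, using reporter mRNA levels from RT-PCR plus capillary electrophoresis. Cells were HepG2 transiently carrying cis-regulated reporter constructs, harvested 24 h after dosing.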

The target of assay [2] is Bile acid receptor (Homo sapiens) (UniProt Q96RI1). Nature of the assay: ATG_IR1_CIS: Attagene CIS-FACTORIAL HepG2 Assay for human Nuclear Receptor Subfamily 1 Group H Member 4 (NR1H4), IR1 submotif (AID 2282946). The note with it: IR1 reporter transcription, actives raise or lower the signal. The procedure, abridged:
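Cells (human HepG2) carry transiently transfected cis-promoter reporter transcription units. Compounds are incubated 24 h, total RNA is reverse-transcribed and amplified, and labelled fragments are resolved by capillary electrophoresis. Curves use DMSO as baseline.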

Assay [3] can be described thus: ATG_GRE_CIS: Attagene CIS-FACTORIAL HepG2 Assay for human Glucocorticoid Response Elements (GRE) (AID 2282947). The note with it: HepG2 GRE cis-reporter, Attagene multiplex mRNA; actives raise or lower the signal. The procedure, abridged: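 Assay uses human hepatoma HepG2 cells transfected with cis-promoter reporter units, exposed 24 h. mRNA from reporters detected by RT-PCR plus capillary electrophoresis; DMSO serves as negative control and baseline.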

The nature of assay [4]: ATG_ISRE_CIS: Attagene CIS-FACTORIAL HepG2 Assay for human Interferon Regulatory Factor 1 (IRF1) binding to an Interferon-Stimulated Response Element (ISRE) (AID 2282948). As to conditions: HepG2 ISRE cis-reporter (Attagene), mRNA transcription readout; actives raise or lower the signal. The procedure, abridged:
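Transfected HepG2 (multiple reporter transcription units, cis elements) dosed 24 h. RNA → oligo(dT) RT → PCR → 6-FAM primer extension → HpaI → CE. DMSO = negative control/baseline.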

Assay [5] can be described thus: ATG_M_32_CIS: Attagene CIS-FACTORIAL HepG2 Assay for M32 Transcription Factor (Internal Marker) (AID 2282949).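 Further: background control marker of the multiplexed CIS panel rather than a real target.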 The note with it: HepG2 Attagene cis-factorial M32 reporter, mRNA; actives raise or lower the signal. The procedure, abridged:
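Internal background marker read-out: RT-PCR/capillary electrophoresis fluorescence of reporter transcripts from transiently transfected HepG2 cells after 24 h chemical exposure. Activity fitted bidirectionally relative to DMSO negative control.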

Assay [6] can be described thus: ATG_M_06_CIS: Attagene CIS-FACTORIAL HepG2 Assay for M06 Transcription Factor (Internal Marker) (AID 2282950). The note with it: HepG2 Attagene CIS-FACTORIAL M06 internal marker reporter; actives raise or lower the signal. The procedure, abridged: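 Measured 24 h post-dosing in transiently transfected HepG2 cells, this internal-marker endpoint reports reporter mRNA via RT-PCR with fluorescent primer extension and capillary electrophoresis. DMSO served as negative control and baseline for bidirectional fitting.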

The target in assay [7] is Hypoxia-inducible factor 1-alpha (Homo sapiens) (UniProt Q16665). Nature of the assay: ATG_HIF1a_CIS: Attagene CIS-FACTORIAL HepG2 Assay for human Hypoxia Inducible Factor 1 (HIF1A) (AID 2282951). The note with it: HepG2 Attagene cis-factorial HIF1a reporter transcription; actives raise or lower the signal. The procedure, abridged: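 Transient MRTU transfection of human HepG2 liver cells, 24 h compound treatment, then total RNA isolation, oligo(dT) reverse transcription, PCR amplification, fluorescent labelling and capillary electrophoresis of reporter fragments. Gain or loss relative to DMSO.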
Chain of Hypoxia-inducible factor 1-alpha (Homo sapiens) (Q16665 whole entry, looked up, the tested form may be a part): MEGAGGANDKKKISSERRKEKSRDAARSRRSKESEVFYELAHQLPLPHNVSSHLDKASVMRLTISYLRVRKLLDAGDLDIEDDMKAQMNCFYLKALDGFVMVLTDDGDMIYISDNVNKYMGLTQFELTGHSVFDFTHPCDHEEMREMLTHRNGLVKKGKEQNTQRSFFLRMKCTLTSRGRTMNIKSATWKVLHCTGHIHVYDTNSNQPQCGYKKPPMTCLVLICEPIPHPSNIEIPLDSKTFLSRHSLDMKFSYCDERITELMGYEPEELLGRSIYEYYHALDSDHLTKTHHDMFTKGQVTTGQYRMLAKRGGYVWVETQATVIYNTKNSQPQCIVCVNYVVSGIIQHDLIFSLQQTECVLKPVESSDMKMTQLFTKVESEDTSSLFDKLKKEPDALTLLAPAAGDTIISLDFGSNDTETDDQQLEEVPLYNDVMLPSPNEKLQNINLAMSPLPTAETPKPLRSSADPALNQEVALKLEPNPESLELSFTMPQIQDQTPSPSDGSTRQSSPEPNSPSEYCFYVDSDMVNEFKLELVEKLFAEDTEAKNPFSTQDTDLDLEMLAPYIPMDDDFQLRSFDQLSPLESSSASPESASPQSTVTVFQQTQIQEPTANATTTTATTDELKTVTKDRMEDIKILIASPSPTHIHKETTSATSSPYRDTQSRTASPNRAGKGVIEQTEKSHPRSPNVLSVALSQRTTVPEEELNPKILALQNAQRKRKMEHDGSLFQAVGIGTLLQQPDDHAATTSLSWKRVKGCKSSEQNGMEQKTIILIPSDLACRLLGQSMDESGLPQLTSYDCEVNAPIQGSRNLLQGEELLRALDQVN

The target in assay [8] is Hepatocyte nuclear factor 6 (Homo sapiens) (UniProt Q9UBC0). The assay can be described thus: ATG_HNF6_CIS: Attagene CIS-FACTORIAL HepG2 Assay for human Hepatocyte Nuclear Factor 6 (HNF6) (AID 2282952). As to conditions: HepG2 Attagene cis-factorial HNF6 reporter transcription; actives raise or lower the signal. The procedure, abridged:
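Transiently transfected HepG2 cells expressing cis-regulated reporter transcription units were exposed to chemical for 24 h in a 24-well format. Reporter transcript abundance was determined by fluorescence capillary electrophoresis.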

The target in assay [9] is Heat shock factor protein 1 (Homo sapiens) (UniProt Q00613). Nature of the assay: ATG_HSE_CIS: Attagene CIS-FACTORIAL HepG2 Assay for human Heat Shock Transcription Factor 1 (HSE) (AID 2282953). As to conditions: HepG2 HSE cis-reporter, Attagene RNA transcription; actives raise or lower the signal. The method in brief:
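Reporter mRNA induction in HepG2 is measured 24 h after dosing, using transiently transfected multiplexed cis-regulated reporter units. Signal comes from capillary electrophoresis of labelled RT-PCR products, with DMSO as negative control.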

A short description of assay [10]: ATG_MRE_CIS: Attagene CIS-FACTORIAL HepG2 Assay for human Metal Responsive Element (MRE) (AID 2282954). The note with it: HepG2 MRE cis-reporter transcription, Attagene multiplex; actives raise or lower the signal. The procedure, abridged:
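After a 24 h chemical exposure, transiently transfected HepG2 cells yield RNA whose reporter sequences are amplified, FAM-labelled and sized by capillary electrophoresis. Curves are fitted bidirectionally relative to DMSO.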

The target in assay [11] is Paired box protein Pax-6 (Homo sapiens) (UniProt P26367). The assay can be described thus: ATG_Pax6_CIS: Attagene CIS-FACTORIAL HepG2 Assay for human Paired Box 6 (PAX6) (AID 2282956). The note with it: HepG2 CIS-FACTORIAL PAX6 reporter transcription, RNA readout; actives raise or lower the signal. The procedure, abridged: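 Transient MRTU transfection of HepG2 → compound exposure 24 h → TriZol RNA, oligo(dT) RT → PCR, 6-FAM primer extension, HpaI cut → capillary electrophoresis; activity fitted both directions against DMSO.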
Chain of Paired box protein Pax-6 (Homo sapiens) (P26367 whole entry, looked up): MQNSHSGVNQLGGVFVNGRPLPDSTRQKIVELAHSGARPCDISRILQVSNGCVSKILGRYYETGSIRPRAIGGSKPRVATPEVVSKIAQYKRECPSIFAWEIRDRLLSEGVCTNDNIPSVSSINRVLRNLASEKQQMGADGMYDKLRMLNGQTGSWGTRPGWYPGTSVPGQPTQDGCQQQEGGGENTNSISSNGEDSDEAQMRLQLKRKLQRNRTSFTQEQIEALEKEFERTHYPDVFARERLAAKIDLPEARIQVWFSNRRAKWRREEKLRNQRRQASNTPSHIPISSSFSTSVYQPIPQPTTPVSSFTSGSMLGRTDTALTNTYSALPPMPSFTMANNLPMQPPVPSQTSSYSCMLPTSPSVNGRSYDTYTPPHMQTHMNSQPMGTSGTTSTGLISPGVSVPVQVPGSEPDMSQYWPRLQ

Assay [12] is described as follows: ATG_PPRE_CIS: Attagene CIS-FACTORIAL HepG2 Assay for human Peroxisome Proliferator-activated Response Element (PPRE) (AID 2282958). As to conditions: HepG2 PPRE cis-element reporter, Attagene transcription factor profiling; actives raise or lower the signal. The procedure, abridged: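 HepG2, transient MRTU transfection (cis promoter elements, endogenous TFs). 24 h dosing. RNA → oligo(dT) RT → PCR → 6-FAM primer extension → HpaI digest → CE. Bidirectional fit vs DMSO.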

A short description of assay [13]: ATG_RORE_CIS: Attagene CIS-FACTORIAL HepG2 Assay for human RAR-related Orphan Receptor Element (RORE) (AID 2282959). The note with it: HepG2 Attagene cis-factorial RORE reporter, mRNA; actives raise or lower the signal. The procedure, abridged:
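Transient MRTU transfection of human HepG2 liver cells (FuGene 6); 24 h compound exposure; TriZol RNA, oligo(dT) RT, PCR, FAM labeling, HpaI cut, CE fragment analysis. DMSO = negative control/baseline.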

The nature of assay [14]: ATG_Sox_CIS: Attagene CIS-FACTORIAL HepG2 Assay for human SRY-box transcription factor (SOX) (AID 2282960). The note with it: HepG2 Attagene cis-factorial SOX reporter, mRNA; actives raise or lower the signal. The procedure, abridged:
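Endogenous factor activity in human liver HepG2 cells carrying transfected cis-regulated reporter units. RNA taken 24 h post-dose, reverse-transcribed, PCR-amplified and sized by capillary electrophoresis. Gain or loss of signal fitted relative to DMSO.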

The target of assay [15] is Transcription factor Sp1 (Homo sapiens) (UniProt P08047). The assay can be described thus: ATG_Sp1_CIS: Attagene CIS-FACTORIAL HepG2 Assay for human Specificity Protein 1 (Sp1) (AID 2282961). The note with it: HepG2 Sp1 cis-reporter transcription, actives raise or lower the signal. The procedure, abridged:
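Transient MRTU-transfected HepG2, 24 h compound exposure. Total RNA → oligo(dT) RT → PCR of reporter → 6-FAM primer extension → HpaI digest → CE. Endpoint fitted both directions vs DMSO.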

Assay [16] in a line: ATG_SREBP_CIS: Attagene CIS-FACTORIAL HepG2 Assay for human Sterol Regulatory Element Binding (SREBP) (AID 2282962). The note with it: HepG2 Attagene cis-factorial SREBP reporter, mRNA; actives raise or lower the signal. The procedure, abridged:
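Transfected HepG2 (cis-regulated reporter library, endogenous TFs) → compound 24 h → total RNA → oligo(dT) RT → reporter-specific PCR → FAM primer extension, HpaI cut → CE fluorescence. Fit bidirectional vs DMSO.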

In assay [17] the target is Signal transducer and activator of transcription 3 (Homo sapiens) (UniProt P40763). The assay can be described thus: ATG_STAT3_CIS: Attagene CIS-FACTORIAL HepG2 Assay for human Signal Transducer and Activator of Transcription 3 (STAT3) (AID 2282963). The note with it: HepG2, Attagene cis-factorial STAT3 reporter transcription; actives raise or lower the signal. The procedure, abridged:
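After a 24 h compound incubation, total RNA from MRTU-transfected HepG2 cells was converted to cDNA and reporter sequences PCR-amplified, labelled and profiled by capillary electrophoresis. Gain and loss of signal were referenced to DMSO.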

Assay [18] is described as follows: ATG_TA_CIS: Attagene CIS-FACTORIAL HepG2 Assay for human TA Basal Promoter (AID 2282964). As to conditions: HepG2 Attagene CIS-factorial TA basal promoter reporter; actives raise or lower the signal. The procedure, abridged: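 Cis-factorial format in HepG2: reporters report endogenous factors, not chimeric Gal4 fusions. After 24 h treatment, reporter transcripts were measured by RT-PCR-capillary electrophoresis fluorescence, analysed bidirectionally versus DMSO.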

Assay [19] in a line: ATG_PBREM_CIS: Attagene CIS-FACTORIAL HepG2 Assay for human Phenobarbital-responsive Enhancer Module (PBREM) (AID 2282955). The note with it: HepG2 PBREM cis-reporter, Attagene multiplexed transcription; actives raise or lower the signal. The method in brief: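 Endogenous transcription factors in human liver HepG2 cells drive a PBREM cis-element reporter, whose transcript level after 24 h treatment is quantified by RT-PCR with capillary electrophoresis; activity fitted in both directions against DMSO.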

Assay [20] can be described thus: ATG_PXRE_CIS: Attagene CIS-FACTORIAL HepG2 Assay for human Pregnane X Receptor Element (PXRE) (AID 2282957). As to conditions: HepG2 Attagene CIS-FACTORIAL PXRE reporter, mRNA; actives raise or lower the signal. The method in brief: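 Cis-element reporter mRNA in human hepatoma HepG2 cells is measured 24 h post-dosing by RT-PCR, primer-extension labeling and capillary electrophoresis; gain or loss of signal is fitted relative to DMSO.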

Chain of Signal transducer and activator of transcription 3 (Homo sapiens) (P40763 whole entry, looked up): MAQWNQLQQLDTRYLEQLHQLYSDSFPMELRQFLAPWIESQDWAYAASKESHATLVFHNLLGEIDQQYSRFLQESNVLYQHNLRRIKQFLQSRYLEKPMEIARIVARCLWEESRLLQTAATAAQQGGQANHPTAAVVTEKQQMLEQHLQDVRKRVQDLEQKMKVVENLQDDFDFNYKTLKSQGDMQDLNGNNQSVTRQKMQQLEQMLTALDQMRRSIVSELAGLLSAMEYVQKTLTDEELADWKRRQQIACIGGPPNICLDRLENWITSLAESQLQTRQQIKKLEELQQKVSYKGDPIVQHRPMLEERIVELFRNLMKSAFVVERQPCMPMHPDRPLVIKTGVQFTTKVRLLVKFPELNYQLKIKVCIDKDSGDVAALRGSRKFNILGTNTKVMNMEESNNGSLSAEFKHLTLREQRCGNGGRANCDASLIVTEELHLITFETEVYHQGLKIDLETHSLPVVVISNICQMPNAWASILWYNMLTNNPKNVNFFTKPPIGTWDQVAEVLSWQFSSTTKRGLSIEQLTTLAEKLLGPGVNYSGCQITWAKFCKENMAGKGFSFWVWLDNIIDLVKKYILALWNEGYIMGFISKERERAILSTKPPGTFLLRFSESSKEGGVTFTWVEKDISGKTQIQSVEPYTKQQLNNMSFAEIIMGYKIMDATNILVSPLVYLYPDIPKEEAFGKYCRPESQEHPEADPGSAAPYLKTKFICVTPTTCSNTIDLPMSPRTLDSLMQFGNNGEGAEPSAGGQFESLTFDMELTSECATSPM
Chain of Bile acid receptor (Homo sapiens) (Q96RI1 whole entry, looked up, the tested form may be a part): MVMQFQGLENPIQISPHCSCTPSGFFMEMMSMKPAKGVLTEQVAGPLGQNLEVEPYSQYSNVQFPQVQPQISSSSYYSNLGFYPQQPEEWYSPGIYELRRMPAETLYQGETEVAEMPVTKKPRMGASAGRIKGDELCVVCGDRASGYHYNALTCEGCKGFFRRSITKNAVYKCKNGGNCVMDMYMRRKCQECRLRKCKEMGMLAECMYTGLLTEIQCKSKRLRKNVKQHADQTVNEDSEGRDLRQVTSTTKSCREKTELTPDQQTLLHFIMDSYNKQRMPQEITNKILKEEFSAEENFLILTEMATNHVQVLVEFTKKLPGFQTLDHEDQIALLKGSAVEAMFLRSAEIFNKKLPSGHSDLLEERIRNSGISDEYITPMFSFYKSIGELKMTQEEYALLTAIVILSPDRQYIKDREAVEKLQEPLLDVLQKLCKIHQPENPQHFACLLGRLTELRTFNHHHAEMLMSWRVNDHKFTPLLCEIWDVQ
Chain of Heat shock factor protein 1 (Homo sapiens) (Q00613 whole entry, looked up): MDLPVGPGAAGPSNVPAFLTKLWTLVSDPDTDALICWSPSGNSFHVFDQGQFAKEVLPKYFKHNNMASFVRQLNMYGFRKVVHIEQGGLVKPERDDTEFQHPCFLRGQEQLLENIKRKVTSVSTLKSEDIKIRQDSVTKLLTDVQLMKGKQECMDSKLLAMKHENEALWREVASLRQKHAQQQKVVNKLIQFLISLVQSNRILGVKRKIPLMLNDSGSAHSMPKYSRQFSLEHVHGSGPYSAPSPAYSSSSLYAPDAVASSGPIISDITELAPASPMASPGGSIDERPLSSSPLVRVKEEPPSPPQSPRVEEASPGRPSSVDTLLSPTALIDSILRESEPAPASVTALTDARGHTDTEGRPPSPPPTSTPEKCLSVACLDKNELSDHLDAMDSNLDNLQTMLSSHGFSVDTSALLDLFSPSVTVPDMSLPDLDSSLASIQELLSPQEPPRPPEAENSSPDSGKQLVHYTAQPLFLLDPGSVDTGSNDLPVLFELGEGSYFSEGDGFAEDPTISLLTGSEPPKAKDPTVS
Chain of Transcription factor Sp1 (Homo sapiens) (P08047 whole entry, looked up): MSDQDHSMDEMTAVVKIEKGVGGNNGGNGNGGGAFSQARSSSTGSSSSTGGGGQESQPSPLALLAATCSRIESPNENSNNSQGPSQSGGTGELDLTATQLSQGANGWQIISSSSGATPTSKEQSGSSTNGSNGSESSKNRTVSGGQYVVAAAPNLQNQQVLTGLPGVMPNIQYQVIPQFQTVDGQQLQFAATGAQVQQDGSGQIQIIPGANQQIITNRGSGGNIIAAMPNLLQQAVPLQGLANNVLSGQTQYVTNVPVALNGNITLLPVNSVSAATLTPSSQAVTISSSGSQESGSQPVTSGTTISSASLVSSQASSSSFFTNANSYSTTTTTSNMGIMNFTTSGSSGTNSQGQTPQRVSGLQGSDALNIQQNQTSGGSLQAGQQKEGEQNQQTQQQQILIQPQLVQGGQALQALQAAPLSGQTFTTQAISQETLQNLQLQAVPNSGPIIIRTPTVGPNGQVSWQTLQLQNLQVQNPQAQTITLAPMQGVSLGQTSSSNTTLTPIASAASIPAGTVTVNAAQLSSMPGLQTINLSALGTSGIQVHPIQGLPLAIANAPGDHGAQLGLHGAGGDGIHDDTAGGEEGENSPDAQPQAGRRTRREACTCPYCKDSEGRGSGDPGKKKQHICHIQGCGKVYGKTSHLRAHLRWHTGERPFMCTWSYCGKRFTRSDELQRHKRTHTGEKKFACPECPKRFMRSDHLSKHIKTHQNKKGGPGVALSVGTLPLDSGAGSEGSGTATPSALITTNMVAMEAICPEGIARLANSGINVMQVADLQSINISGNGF
Chain of Hepatocyte nuclear factor 6 (Homo sapiens) (Q9UBC0 whole entry, looked up): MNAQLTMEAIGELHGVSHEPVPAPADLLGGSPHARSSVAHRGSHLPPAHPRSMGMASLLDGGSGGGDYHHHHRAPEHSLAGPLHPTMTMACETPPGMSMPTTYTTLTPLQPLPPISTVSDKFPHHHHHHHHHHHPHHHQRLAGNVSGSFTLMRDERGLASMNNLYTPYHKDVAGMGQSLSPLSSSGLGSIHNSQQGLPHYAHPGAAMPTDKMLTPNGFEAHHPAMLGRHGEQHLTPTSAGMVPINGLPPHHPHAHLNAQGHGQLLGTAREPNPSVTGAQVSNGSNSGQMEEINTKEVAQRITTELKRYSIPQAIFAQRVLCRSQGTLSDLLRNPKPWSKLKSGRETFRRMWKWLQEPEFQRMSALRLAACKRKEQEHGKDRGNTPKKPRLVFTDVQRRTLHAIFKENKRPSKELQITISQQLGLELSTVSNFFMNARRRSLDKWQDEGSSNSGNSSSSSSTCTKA

On to `NC(=O)Cn1c(=O)cc(CCN2CCN(c3nccc4sccc34)CC2)c2ccc(F)cc21`, for which the result in assay [1], in [2], in assay [3], in assay [4], in assay [5] and in assay [6] was inactive. The molecule was classed as inactive in assay [8], in [9], in [10], in assay [11], in assay [12] and in [13]. Besides, the call in assay [14], in [15], in [17] and in [18] was inactive. Also, the concentration at half-maximal activity (AC50) – broadly, the midpoint of the concentration-response curve, whichever way the signal moves – is 61.4 µM (active) in assay [7] and 18.4 µM (active) in assay [16].

With `Cc1ccc(Cl)cc1`, the outcome in assay [1], in assay [2], in assay [3], in assay [4], in assay [5] and in assay [6] was inactive. Further, the molecule was classed as inactive in [9], in [10], in assay [19], in [11], in [20] and in assay [12]. Also, the molecule was classed as inactive in assay [13], in assay [14], in [15], in [16], in assay [17] and in assay [18]. The AC50 in assay [7] is 57.2 µM (active).

For `Cc1nc(-c2ccc3c(c2)CCN(CCC2CCC(NC(=O)/C=C/c4ccc(F)cc4)CC2)CC3)no1` (configuration not stated), the molecule was called inactive in assay [1], in assay [2], in [3], in assay [4], in assay [5] and in assay [6]. The call in [7], in assay [8], in [9], in [10], in [19] and in assay [11] was inactive. Also, the call in assay [20], in assay [12], in assay [13], in assay [14], in assay [15] and in [16] was inactive. The molecule was classed as inactive in assay [17] and in assay [18].
